Reference: article PMC5540273 (PLoS ONE, 2017)
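Further: KINOMEscan kinase panel screen.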

Each molecule was assayed on ULK2. Conditions: concentration: 1 μM, replicates: in singlicate; n = 1.
In the case of COc1ccc(NC(=O)c2ccoc2)cc1-c1ccc(C(=O)NCC2CC2)cc1 [GW810437], the “%Inh” value is reported as 28%.
O=C(Nc1n[nH]c2nc(-c3ccccc3O)ccc12)C1CC1 [SB-711880] was tested, and the “%Inh” value was 0%.
CNc1nccc(-c2ccc3c(N)n[nH]c3c2)n1 [GSK2206003] was tested, and the “%Inh” value was 41%.
c1ccc(Oc2ccc(Nc3ccnc4cc(-c5ccc(CN6CCCCC6)o5)ccc34)cc2)nc1 [GW567143] was tested, and the “%Inh” value was 0%.
For Cc1ccc(NC(=O)c2ccc(Cl)c(Cl)c2)cc1-c1ccc(C(=O)Nc2ccncc2)cc1 [GSK1398460], the “%Inh” value was 0%.
For CC(C)(C)c1ccc(C(=O)Nc2cn3cc(-n4ccnc4)ccc3n2)cc1, the “%Inh” value was 14%.
Cl.Cl.NCC(NC(=O)c1cc(-c2cccnc2)c(-c2ccnc3[nH]ccc23)s1)c1ccccc1 (centres unmarked) [GSK1323434] was tested, and the “%Inh” value was 0%.
In the case of Cc1ccc(Nc2ccnc(Nc3ccc(C)c(F)c3)n2)cc1O.Cl [GW582868], the “%Inh” value is reported as 0%.
For O=C(Nc1n[nH]c2nc(-c3cccc(O)c3)ccc12)C1CC1 [SB-711805], the “%Inh” value was 10%.
In the case of COc1cccc(NC(=O)NCCNc2ccnc(Nc3ccc(F)cc3)n2)c1 [GSK1379879], the “%Inh” value is reported as 0%.
Cc1cc(-c2c(-c3ccc(F)cc3)ncn2CCCN2CCOCC2)nc(N)n1 [SB-222517] was tested, and the “%Inh” value was 30%.
In the case of COc1ccc(C)c(Nc2ccnc(Nc3ccc(-c4cnc[nH]4)cc3)n2)c1.Cl [GW784041], the “%Inh” value is reported as 0%.
CN(C)CCNS(=O)(=O)c1ccc(-c2ccnc3[nH]ccc23)cc1 [GSK977620] was tested, and the “%Inh” value was 0%.
With COc1cccc(CC(=O)N2CCc3cc(-c4cn(C)c5ncnc(N)c45)ccc32)c1 [GSK2608899] the “%Inh” value was 5%.
